Targets with a hit are over-represented here; the source holds about 8,800 in all. About 0.5% of all pairs of compound and target were hits. A number with no mark means an inactive call.
Experiments:
Assay in all cases: log2 fold change, soluble protein after heating vs DMSO (PISA); higher = thermal stabilisation; K562 lysate, 10 uM; active = over 0.2 and 3.5 SD of the protein, either way, in both replicates (recomputed)
lapatinib = compound: CS(=O)(=O)CCNCc1ccc(-c2ccc3ncnc(Nc4ccc(OCc5cccc(F)c5)c(Cl)c4)c3c2)o1 [lapatinib]
Method in brief: (§1)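 K562 pellets were dounce-homogenised in PBS pH 7.4 containing 1 mM MgCl2, and the crude extract, at 1 mg/mL protein, was exposed to 10 μM compound for 30 min. Aliquots were heated for 3 min across 48°C-58°C, pooled, brought to 0.5% NP-40 at 4°C and spun at 21,000xg for 90 min, with the supernatant taken as soluble protein. TMTpro 16plex LC-MS/MS with equalised channel sums quantified that protein. Values are log-two fold changes in thermal stability relative to solvent controls, taken from duplicates.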

pictilisib = compound: CS(=O)(=O)N1CCN(Cc2cc3nc(-c4cccc5[nH]ncc45)nc(N4CCOCC4)c3s2)CC1 [pictilisib]
Method in brief: as §1

crizotinib = compound: C[C@@H](Oc1cc(-c2cnn(C3CCNCC3)c2)cnc1N)c1c(Cl)ccc(F)c1Cl [crizotinib]
Method in brief: as §1

[1] = compound: C[C@H](C1=CC=C(C=C1)C(=O)NC2=C3C=CNC3=NC=C2)N
Method in brief: as §1

duvelisib = compound: C[C@H](Nc1ncnc2nc[nH]c12)c1cc2cccc(Cl)c2c(=O)n1-c1ccccc1 [duvelisib]
Method in brief: as §1

gandotinib = compound: Cc1cc(Nc2cc(CN3CCOCC3)c3nc(C)c(Cc4ccc(Cl)cc4F)n3n2)n[nH]1 [gandotinib]
Method in brief: as §1

tozasertib = compound: Cc1cc(Nc2cc(N3CCN(C)CC3)nc(Sc3ccc(NC(=O)C4CC4)cc3)n2)n[nH]1 [tozasertib]
Method in brief: as §1

doramapimod = compound: Cc1ccc(-n2nc(C(C)(C)C)cc2NC(=O)Nc2ccc(OCCN3CCOCC3)c3ccccc23)cc1 [doramapimod]
Method in brief: as §1

bafetinib = compound: Cc1ccc(NC(=O)c2ccc(CN3CC[C@H](N(C)C)C3)c(C(F)(F)F)c2)cc1Nc1nccc(-c2cncnc2)n1 [bafetinib]
Method in brief: as §1

[2] = compound: Cc1cccc(CC(=O)N2CCc3c2ccc(-c2cn(C)c4ncnc(N)c24)c3F)n1
Method in brief: as §1

nilotinib = compound: Cc1cn(-c2cc(NC(=O)c3ccc(C)c(Nc4nccc(-c5cccnc5)n4)c3)cc(C(F)(F)F)c2)cn1 [nilotinib]
Method in brief: as §1

[3] = compound: Cc1nc(Nc2n[nH]c3c2CN(C(=O)N[C@H](CN(C)C)c2ccccc2)C3(C)C)c2sccc2n1
Method in brief: as §1

dasatinib = compound: Cc1nc(Nc2ncc(C(=O)Nc3c(C)cccc3Cl)s2)cc(N2CCN(CCO)CC2)n1 [dasatinib]
Method in brief: as §1

[4] = compound: Cc1ncc(-c2ccnc(Nc3ccc(S(C)(=O)=O)cc3)n2)n1C(C)C
Method in brief: as §1

[5] = compound: Cn1cc(-c2ccc3c(c2)CCN3C(=O)Cc2cccc(C(F)(F)F)c2)c2c(N)ncnc21
Method in brief: as §1

quisinostat = compound: Cn1cc(CNCC2CCN(c3ncc(C(=O)NO)cn3)CC2)c2ccccc21 [quisinostat]
Method in brief: as §1

tipifarnib = compound: Cn1cncc1[C@@](N)(c1ccc(Cl)cc1)c1ccc2c(c1)c(-c1cccc(Cl)c1)cc(=O)n2C [tipifarnib]
Method in brief: as §1

[6] = compound: NC(=O)Nc1cc(-c2cccc(F)c2)sc1C(=O)N[C@H]1CCCNC1
Method in brief: as §1

[7] = compound: NC(=O)c1cnc(N[C@@H]2CCCC[C@@H]2N)nc1Nc1cccc(-n2nccn2)c1
Method in brief: as §1

[8] = compound: NC1(c2ccc(-c3nc4ccn5c(=O)[nH]nc5c4cc3-c3ccccc3)cc2)CCC1
Method in brief: as §1

Chain of UniProt P04083 (P04083 whole entry, looked up): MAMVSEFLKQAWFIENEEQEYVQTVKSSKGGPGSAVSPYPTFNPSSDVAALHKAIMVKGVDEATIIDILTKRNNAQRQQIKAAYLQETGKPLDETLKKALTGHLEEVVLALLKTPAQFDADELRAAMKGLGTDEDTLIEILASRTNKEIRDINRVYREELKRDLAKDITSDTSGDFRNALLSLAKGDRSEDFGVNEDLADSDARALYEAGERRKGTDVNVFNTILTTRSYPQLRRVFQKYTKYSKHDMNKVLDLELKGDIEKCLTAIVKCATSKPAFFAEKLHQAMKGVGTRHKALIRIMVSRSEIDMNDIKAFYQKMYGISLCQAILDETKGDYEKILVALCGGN
Chain of UniProt Q8NFV4 (Q8NFV4 whole entry, looked up): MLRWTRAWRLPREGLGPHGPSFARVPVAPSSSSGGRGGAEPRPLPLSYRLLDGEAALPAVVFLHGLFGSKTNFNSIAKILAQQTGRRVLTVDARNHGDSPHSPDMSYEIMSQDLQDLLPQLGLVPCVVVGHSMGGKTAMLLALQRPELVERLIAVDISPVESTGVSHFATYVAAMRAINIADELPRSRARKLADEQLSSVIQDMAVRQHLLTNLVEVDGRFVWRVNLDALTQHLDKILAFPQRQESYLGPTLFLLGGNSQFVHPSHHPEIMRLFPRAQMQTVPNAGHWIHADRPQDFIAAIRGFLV
Chain of UniProt O00763 (O00763 whole entry, looked up): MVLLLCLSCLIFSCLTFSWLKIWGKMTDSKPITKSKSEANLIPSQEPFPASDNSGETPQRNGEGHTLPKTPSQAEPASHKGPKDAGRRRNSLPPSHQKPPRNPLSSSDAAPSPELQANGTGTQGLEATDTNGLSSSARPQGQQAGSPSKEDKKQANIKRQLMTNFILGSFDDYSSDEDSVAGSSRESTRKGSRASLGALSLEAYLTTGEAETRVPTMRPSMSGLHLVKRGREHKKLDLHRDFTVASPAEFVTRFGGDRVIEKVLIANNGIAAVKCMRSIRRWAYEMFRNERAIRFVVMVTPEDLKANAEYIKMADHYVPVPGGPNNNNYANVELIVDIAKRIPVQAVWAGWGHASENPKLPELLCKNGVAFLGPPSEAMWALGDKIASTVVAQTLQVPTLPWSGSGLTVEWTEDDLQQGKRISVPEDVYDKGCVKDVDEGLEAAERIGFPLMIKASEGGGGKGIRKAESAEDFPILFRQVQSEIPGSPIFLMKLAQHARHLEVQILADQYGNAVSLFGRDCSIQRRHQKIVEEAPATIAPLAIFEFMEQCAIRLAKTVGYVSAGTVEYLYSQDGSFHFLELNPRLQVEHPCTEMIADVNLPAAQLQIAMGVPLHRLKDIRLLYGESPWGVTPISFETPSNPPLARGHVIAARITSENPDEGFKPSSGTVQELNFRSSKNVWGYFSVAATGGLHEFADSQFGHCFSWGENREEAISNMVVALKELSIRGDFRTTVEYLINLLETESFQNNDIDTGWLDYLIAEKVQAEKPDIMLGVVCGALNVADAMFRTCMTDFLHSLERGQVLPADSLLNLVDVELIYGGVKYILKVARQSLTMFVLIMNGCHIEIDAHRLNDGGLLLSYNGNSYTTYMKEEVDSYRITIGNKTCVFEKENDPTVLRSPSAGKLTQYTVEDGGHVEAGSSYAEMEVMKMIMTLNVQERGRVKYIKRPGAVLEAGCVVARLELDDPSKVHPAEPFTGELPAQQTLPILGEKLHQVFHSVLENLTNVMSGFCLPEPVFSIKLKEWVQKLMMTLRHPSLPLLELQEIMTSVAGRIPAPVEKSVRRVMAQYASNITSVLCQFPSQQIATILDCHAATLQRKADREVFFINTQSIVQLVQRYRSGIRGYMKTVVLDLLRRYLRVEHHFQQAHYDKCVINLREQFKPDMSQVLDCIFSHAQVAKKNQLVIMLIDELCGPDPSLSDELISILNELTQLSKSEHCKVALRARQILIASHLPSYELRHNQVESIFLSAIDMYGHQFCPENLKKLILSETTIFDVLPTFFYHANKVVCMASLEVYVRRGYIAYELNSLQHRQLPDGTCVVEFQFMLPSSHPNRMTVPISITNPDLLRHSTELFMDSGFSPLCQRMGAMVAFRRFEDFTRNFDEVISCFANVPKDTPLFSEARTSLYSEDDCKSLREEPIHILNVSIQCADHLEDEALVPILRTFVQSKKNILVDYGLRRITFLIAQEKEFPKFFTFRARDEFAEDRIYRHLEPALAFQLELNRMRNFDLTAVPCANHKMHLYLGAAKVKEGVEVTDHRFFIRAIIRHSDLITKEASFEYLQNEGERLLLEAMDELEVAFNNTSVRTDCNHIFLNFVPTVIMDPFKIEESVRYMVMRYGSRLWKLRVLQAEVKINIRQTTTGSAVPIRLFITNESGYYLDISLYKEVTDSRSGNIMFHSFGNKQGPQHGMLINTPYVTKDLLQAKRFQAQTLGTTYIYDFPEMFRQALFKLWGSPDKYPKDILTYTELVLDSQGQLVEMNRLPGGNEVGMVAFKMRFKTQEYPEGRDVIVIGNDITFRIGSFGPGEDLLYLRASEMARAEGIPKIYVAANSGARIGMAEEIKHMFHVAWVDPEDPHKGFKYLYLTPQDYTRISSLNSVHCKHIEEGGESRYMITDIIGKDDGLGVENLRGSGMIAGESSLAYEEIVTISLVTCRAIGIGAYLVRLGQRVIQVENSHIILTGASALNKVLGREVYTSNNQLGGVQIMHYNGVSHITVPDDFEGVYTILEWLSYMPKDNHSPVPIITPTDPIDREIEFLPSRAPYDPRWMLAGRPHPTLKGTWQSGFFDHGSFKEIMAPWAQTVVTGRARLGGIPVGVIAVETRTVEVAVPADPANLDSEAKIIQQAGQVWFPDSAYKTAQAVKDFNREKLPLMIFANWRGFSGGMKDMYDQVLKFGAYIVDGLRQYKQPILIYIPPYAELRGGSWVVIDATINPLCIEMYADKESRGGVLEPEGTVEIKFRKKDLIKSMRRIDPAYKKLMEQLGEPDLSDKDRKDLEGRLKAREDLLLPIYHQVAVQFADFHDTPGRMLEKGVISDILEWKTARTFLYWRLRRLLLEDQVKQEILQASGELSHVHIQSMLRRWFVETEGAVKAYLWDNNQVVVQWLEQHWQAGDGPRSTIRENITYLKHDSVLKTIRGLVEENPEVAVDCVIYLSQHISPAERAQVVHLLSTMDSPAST
Chain of UniProt P05091 (P05091 whole entry, looked up): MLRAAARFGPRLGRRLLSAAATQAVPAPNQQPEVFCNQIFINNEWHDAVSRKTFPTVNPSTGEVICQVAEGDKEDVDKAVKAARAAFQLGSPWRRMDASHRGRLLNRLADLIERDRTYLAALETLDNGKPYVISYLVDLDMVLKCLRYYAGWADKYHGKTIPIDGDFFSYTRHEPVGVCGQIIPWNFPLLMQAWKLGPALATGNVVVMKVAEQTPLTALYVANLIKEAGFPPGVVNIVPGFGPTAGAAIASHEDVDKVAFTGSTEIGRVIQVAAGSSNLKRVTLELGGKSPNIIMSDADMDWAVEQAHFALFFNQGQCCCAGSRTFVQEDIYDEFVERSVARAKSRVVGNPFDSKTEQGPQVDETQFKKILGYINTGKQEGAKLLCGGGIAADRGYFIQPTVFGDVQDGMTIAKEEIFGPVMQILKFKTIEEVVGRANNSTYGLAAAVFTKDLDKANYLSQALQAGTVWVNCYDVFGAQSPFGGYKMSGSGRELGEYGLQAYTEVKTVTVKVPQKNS
Chain of UniProt P27144 (P27144 whole entry, looked up): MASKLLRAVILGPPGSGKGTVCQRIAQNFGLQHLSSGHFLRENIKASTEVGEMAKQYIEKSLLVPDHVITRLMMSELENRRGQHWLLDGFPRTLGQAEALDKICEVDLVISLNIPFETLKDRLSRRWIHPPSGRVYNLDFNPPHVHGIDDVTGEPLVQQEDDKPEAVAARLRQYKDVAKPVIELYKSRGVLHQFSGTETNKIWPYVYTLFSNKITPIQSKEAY
Chain of UniProt Q8IZP0 (Q8IZP0 whole entry, looked up): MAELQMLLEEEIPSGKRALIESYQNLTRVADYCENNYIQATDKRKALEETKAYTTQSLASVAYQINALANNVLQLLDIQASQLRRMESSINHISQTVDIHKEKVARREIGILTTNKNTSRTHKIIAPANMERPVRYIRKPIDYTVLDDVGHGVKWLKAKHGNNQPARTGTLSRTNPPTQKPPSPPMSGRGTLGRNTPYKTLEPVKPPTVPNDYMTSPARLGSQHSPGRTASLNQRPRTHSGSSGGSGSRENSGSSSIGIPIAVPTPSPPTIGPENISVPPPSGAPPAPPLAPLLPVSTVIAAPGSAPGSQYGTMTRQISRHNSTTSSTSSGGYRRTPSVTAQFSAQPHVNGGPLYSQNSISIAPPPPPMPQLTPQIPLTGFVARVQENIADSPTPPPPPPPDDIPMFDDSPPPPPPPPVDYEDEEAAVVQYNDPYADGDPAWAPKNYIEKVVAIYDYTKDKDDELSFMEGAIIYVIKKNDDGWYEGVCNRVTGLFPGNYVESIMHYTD
Chain of UniProt Q9Y4X0 (Q9Y4X0 whole entry, looked up): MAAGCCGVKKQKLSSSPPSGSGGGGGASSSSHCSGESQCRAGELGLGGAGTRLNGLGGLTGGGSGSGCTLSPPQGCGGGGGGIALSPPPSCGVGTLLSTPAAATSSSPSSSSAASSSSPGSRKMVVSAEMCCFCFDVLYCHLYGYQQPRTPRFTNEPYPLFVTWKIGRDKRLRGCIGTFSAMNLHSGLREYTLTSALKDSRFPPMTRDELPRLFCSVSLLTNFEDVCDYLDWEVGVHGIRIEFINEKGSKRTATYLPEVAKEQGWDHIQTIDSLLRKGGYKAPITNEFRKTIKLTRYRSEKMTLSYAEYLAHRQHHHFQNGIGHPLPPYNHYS
Chain of UniProt Q9NXU5 (Q9NXU5 whole entry, looked up): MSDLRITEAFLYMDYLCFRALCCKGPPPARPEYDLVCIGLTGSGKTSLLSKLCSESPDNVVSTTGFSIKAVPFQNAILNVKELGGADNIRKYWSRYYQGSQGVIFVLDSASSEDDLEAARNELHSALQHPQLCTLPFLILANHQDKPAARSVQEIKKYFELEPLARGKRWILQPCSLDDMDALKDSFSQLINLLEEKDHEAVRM

Row | Target | log2 fold change (lapatinib) | log2 fold change (pictilisib) | log2 fold change (crizotinib) | log2 fold change [1] | log2 fold change (duvelisib) | log2 fold change (gandotinib) | log2 fold change (tozasertib) | log2 fold change (doramapimod) | log2 fold change (bafetinib) | log2 fold change [2] | log2 fold change (nilotinib) | log2 fold change [3] | log2 fold change (dasatinib) | log2 fold change [4] | log2 fold change [5] | log2 fold change (quisinostat) | log2 fold change (tipifarnib) | log2 fold change [6] | log2 fold change [7] | log2 fold change [8]
1 | ACACB (UniProt O00763) | -0.032 | -0.029 | -0.103 | -0.113 | 0.032 | 0.021 | 0.072 | 0.054 | -0.113 | 0.165 | -0.001 | -0.042 | -0.021 | -0.052 | 0.05 | -0.061 | 0.048 | 0.062 | -0.001 | -0.018
2 | ALDH2 (UniProt P05091) | 0 | 0 | -0.02 | -0.012 | -0.03 | 0.011 | 0.023 | -0.023 | 0.017 | -0.077 | 0.028 | -0.017 | 0.014 | -0.013 | 0.001 | 0.121 | 0.039 | 0.001 | 0.016 | -0.003
3 | AMMECR1 (UniProt Q9Y4X0) | 0.005 | -0.013 | -0.011 | -0.027 | 0.022 | -0.019 | 0.039 | -0.009 | -0.04 | 0.037 | -0.005 | -0.025 | -0.037 | 0.017 | 0.035 | -0.054 | 0.022 | 0.021 | 0.007 | -0.024
4 | AK4 (UniProt P27144) | -0.003 | -0.033 | 0.028 | -0.027 | 0.014 | -0.019 | 0.052 | 0.03 | -0.024 | 0.012 | -0.006 | 0.003 | -0.04 | 0.042 | 0.04 | -0.012 | 0.001 | 0.018 | -0.023 | -0.012
5 | ABI1 isoform 9 (UniProt Q8IZP0) | 0.011 | -0.048 | -0.006 | -0.26 (active) | 0.01 | 0.13 | 0.008 | -0.015 | 0.08 | 0.163 | -0.006 | -0.004 | -0.001 | -0.02 | -0.016 | 0.003 | -0.01 | -0.023 | 0.003 | 0.032
6 | ANXA1 (UniProt P04083) | 0.005 | 0.013 | 0.018 | -0.013 | 0.016 | -0.005 | 0.012 | 0.008 | 0.038 | 0.028 | -0.01 | -0.009 | -0.009 | -0.006 | -0.006 | 0.034 | 0.026 | -0.015 | 0.003 | 0.009
7 | ARL15 (UniProt Q9NXU5) | -0.001 | 0.097 | 0 | 0.682 (active) | -0.004 | -0.098 | 0.023 | 0.06 | 0.225 | -0.118 | -0.008 | 0.021 | -0.063 | -0.046 | 0.036 | 0.024 | 0.031 | -0.034 | 0.021 | 0.022
8 | ALDH1B1 (UniProt P30837) | -0.012 | 0.008 | -0.007 | -0.024 | 0.058 | 0.052 | 0.021 | -0.017 | -0.049 | -0.041 | 0.096 | -0.015 | -0.022 | 0.013 | 0.034 | 0.118 | 0.05 | 0.046 | 0.011 | 0.003
9 | AP4B1 (UniProt Q9Y6B7) | 0.064 | -0.142 | 0.025 | -0.106 | -0.058 | -0.023 | -0.011 | 0.019 | -0.079 | 0.135 | 0.023 | 0.011 | 0.032 | -0.013 | 0.027 | 0.018 | -0.051 | 0.1 | 0.028 | 0.007
10 | ALKBH4 (UniProt Q9NXW9) | -0.02 | 0.003 | 0.04 | -0.055 | 0.035 | -0.019 | 0.047 | -0.018 | -0.108 | -0.028 | -0.053 | -0.05 | -0.028 | -0.008 | 0.007 | -0.01 | 0.023 | 0.023 | -0.013 | 0.047
11 | AGO4 (UniProt Q9HCK5) | 0.013 | -0.076 | -0.01 | -0.113 | 0.014 | 0.048 | -0.001 | -0.014 | -0.004 | 0.002 | -0.152 | 0.07 | 0 | 0.004 | -0.022 | -0.037 | 0.005 | 0.015 | 0.014 | -0.002
12 | ARAP1 (UniProt Q96P48) | -0.022 | -0.046 | -0.065 | -0.03 | -0.002 | 0.014 | -0.005 | 0.063 | -0.016 | 0.034 | -0.009 | -0.029 | -0.036 | -0.032 | 0.013 | -0.072 | -0.041 | 0.029 | 0.006 | 0.003
13 | ABHD17B (UniProt Q5VST6) | 0.075 | -0.076 | -0.051 | 0.01 | 0.026 | -0.012 | -0.513 (active) | -0.026 | 0.01 | 0.183 | 0.032 | 0.057 | 0.007 | 0.087 | 0.095 | 0.003 | -0.099 | 0.009 | -0.041 | 0.009
14 | ABHD11 (UniProt Q8NFV4) | 0.024 | 0.033 | -0.019 | -0.121 | 0.028 | 0.853 (active) | 0.081 | -0.034 | 0.009 | 0.05 | -0.001 | -0.021 | -0.005 | -0.044 | 0.079 | 0.081 | 0.042 | -0.016 | 0.04 | -0.003
15 | APAF1 (UniProt O14727) | 0.022 | -0.068 | -0.09 | -0.015 | -0.011 | -0.058 | -0.025 | 0.05 | 0.02 | 0.061 | -0.013 | 0.116 | -0.036 | 0.025 | 0.073 | -0.091 | -0.026 | 0.052 | 0 | 0.026
16 | AK2 (UniProt P54819) | 0.058 | -0.005 | -0.007 | 0.076 | -0.031 | 0 | 0 | 0.061 | 0.005 | -0.046 | 0.003 | -0.006 | 0.079 | -0.013 | -0.022 | 0.024 | 0.007 | -0.066 | 0.013 | 0.004
